Source: PubChem BioAssay
D1 ag: Allosteric Agonists of the Human D1 Dopamine Receptor: qHTS. D(1A) dopamine receptor (Homo sapiens), P21728. AID 504660, 2011. HEK293 T-REx D1 cells, calcium flux, agonist mode. activation, % at 2 µM. actives 1% (n = 360,000); in the data active = activation above about 30%
Target sequence (P21728 whole entry, looked up): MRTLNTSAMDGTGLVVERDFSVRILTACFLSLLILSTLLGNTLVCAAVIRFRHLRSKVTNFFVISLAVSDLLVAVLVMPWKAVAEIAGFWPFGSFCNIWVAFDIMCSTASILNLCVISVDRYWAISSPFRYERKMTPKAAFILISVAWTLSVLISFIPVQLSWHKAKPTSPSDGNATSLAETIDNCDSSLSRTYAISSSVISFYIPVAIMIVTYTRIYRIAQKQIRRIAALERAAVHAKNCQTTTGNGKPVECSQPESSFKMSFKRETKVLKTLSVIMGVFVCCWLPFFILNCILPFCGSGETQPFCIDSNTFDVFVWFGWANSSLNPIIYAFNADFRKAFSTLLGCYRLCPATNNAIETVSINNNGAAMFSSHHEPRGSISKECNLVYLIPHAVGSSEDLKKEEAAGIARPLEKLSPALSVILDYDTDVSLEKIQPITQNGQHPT
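Tetracycline-induced HEK293 TREx D1 cells, force-coupled to calcium signalling, were dye-loaded with a no-wash calcium kit. Compound was pin-added after a 10 s baseline. Fluorescence was read kinetically at 1 cycle/s for 180 s, with calcium rises flagged as agonism.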
DRD3 antagonist: qHTS of D3 Dopamine Receptor Antagonist: qHTS | actives 2.5% (n = 360,000) | D3R cells, DiscoveRx beta-arrestin luminescence, antagonist mode; stronger effect = lower value | max response, negative = inhibition, %; in the data active = max response below about -50%; inconclusive = no clear call, values can overlap the other calls
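Cells plated overnight at 1500 cells/well, then exposed to library compounds with dopamine controls for 90 minutes at 37 degrees C. DiscoveRx reagent added for 30–60 minutes at room temperature; luminescence read, quantitative HTS format.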
D1 PAM: Potentiators of Human D1 Dopamine Receptor: qHTS | D(1A) dopamine receptor (Homo sapiens), P21728 | HEK293 TREx D1 cells, calcium flux, dopamine EC20 potentiation | actives 0.036% (n = 360,000) | potentiation, % at 10 µM; in the data active = potentiation above about 30%
DRD3 agonist: qHTS of D3 Dopamine Receptor Agonist: qHTS; D3R DiscoveRx beta-arrestin cells, luminescence, 90 min; max activation, %; actives 0.58% (n = 410,000); in the data active = max activation above about 30%
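Agonist-mode cell screen: cells plated at 1500/well and incubated overnight at 37 °C, then exposed to library compounds for 90 min at 37 °C. Detection reagent was added for 30–60 min at room temperature, and luminescence was read.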
D1 antagonist: Antagonist of Human D 1 Dopamine Receptor: qHTS. D(1A) dopamine receptor (Homo sapiens), P21728. HEK293 TREx D1 cells, calcium flux, dopamine EC80; stronger effect = lower value. actives 3.2% (n = 360,000). activity change, negative = inhibition, % at 10 µM; in the data active = activity change below about -30%
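Calcium flux readout: force-coupled, inducible Hek293 Trex D1 line, cells induced overnight at 30 C with tetracycline, dye-loaded 30–90 min at RT. Antagonism scored against EC80 dopamine challenge given 180 s after compound.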
Hits are given with their value; – = inactive; ? = inconclusive; · = no result given; ! = not active in a repeat. The list is not random: actives were taken first. Their share in the collection is about 6%.

SMILES	D1 ag	DRD3 antagonist	D1 PAM	DRD3 agonist	D1 antagonist
CCOC(=O)c1ccc(NC(=S)Nc2ccc(C)cc2)cc1	–	–	–	–	–
CC1(C(=O)Nc2ccc3c(c2)OCCO3)CSCC(=O)N1C1CCN(Cc2ccccc2)CC1 (stereo not drawn)	·	-61	·	–	·
CCOC(=O)SC1=N/C(=C\c2ccc(N(C)C)cc2)C(=O)S1	33	-54	–	–	–
CNC(=O)C1CC(=O)N/C(=N/N=C(\C)c2cccs2)S1 (stereo not drawn)	–	–	–	–	-32
CN(C)CC/C=C1\c2cc(F)ccc2CSc2ccccc21	–	-51.7	–	–	-92.7
Cc1cccc(OCCC(=O)NNC(=O)Cn2nc(C)cc2C)c1	·	–	·	–	·
Cc1nc(-c2ccc(NC(=O)c3ccco3)cc2)cs1	–	–	–	–	–
CC(=O)Nc1ccc(/C=N/NC(=O)CNS(=O)(=O)c2ccccc2)cc1	–	–	–	–	–
CC1CCc2cc(F)cc3c(O)c(C(=O)NCC4CCCO4)c(=O)n1c23 (stereo not drawn)	–	–	–	–	-77
Cc1ccc(/C=N/NC(=O)NC2CCCCC2)o1	–	–	–	–	–
O=C(CSC1=NC(=O)C(c2ccccc2)C(=O)N1)Nc1ccccc1Cl (stereo not drawn)	–	–	–	–	–
O=C(CN1C(=O)CCSc2ccc(S(=O)(=O)N3CCCC3)cc21)Nc1cccc(F)c1	–	·	–	–	–
COc1ccc(NC(=O)C(c2cccc3ccccc23)n2c(=O)c(-c3ccco3)nc3ccccc32)cc1 (stereo not drawn)	·	–	·	–	·
O=C(O)c1ccc(CS(=O)c2cccc(C(F)(F)F)c2)o1 (stereo not drawn)	–	–	–	–	-31.7
CCOc1ccc(Cl)cc1C1=CC(=O)C[C@H](c2ccc(OC)cc2)C1	–	–	–	–	·
CCCOC(=O)C[N+](C)(C)CCOC1CC2CCC1(C)C2(C)C (stereo not drawn)	–	–	–	–	–
CCCCNC(=O)c1onc(CSc2ccccc2)c1C(=O)NCCCC	–	–	–	42	–
COC(=O)c1[nH]c2ccccc2c1NC(=O)CN1CCCCCC1	–	-53	–	–	–
CC(C)N(c1nnc(N)s1)C(C)C	–	–	–	–	-31
Cc1ccc(CN2CCC(C(=O)NCCC(C)C)CC2)o1	–	-64.3	–	–	–
O=C(NCCOCCn1c(=O)oc2ccccc21)Nc1ccc(Cl)cc1	–	·	–	–	–
O=C(CNC(=O)c1ccc(-c2ccccc2)cc1)OC(C(=O)Nc1cc(C(F)(F)F)ccc1Cl)c1ccccc1 (stereo not drawn)	–	·	–	·	–
N#Cc1c(NC(=O)Cn2cnc3ccccc3c2=O)oc(-c2ccccc2)c1-c1ccccc1	–	-61	–	–	-55
Cc1cccc(N2CCN(S(=O)(=O)c3ccc4[nH]c(=O)ccc4c3)CC2)c1C	–	–	–	–	-35
Cc1ccccc1C(=O)N(Cc1ccc(N(C)C)cc1)Cc1ccco1	–	·	–	–	–
SMILES	D1 ag	DRD3 antagonist	D1 PAM	DRD3 agonist	D1 antagonist
CN1CCN(C(=O)NC2CCCCC2)CC1	–	-53.8	–	–	–
CN(C)CCCN1c2ccccc2CCc2ccccc21	–	–	–	–	-41.3
O=C(NCc1cccnc1)/C(=C/c1ccc(-c2ccc(Cl)cc2)o1)S(=O)(=O)c1ccccc1	–	?	–	–	–
NC(Cc1ccccc1)C(=O)O (stereo not drawn)	·	·	·	–	·
Cc1ccc(S(=O)(=O)Nc2ccc3c(c2)nc(CCN2CCOCC2)n3C)cc1	–	–	–	–	–
Cc1ccccc1NC(=O)CCN1CCCC1	–	–	–	–	–
CCCCN(C)CC(O)Cn1cc(/C=C/C(=O)c2ccc(Br)cc2)c2ccccc21 (stereo not drawn)	126	·	–	–	-57
Cc1ccc(-n2sc3ccccc3c2=O)cc1	–	–	–	–	–
CNCc1ccccc1Sc1cccc2ccccc12	59	–	–	–	–
Cc1cc(F)ccc1N1CCC(N2CCN(C(C)C)C(CCO)C2)CC1 (stereo not drawn)	–	-53.2	–	–	–
Cc1ccccc1NC1(C#N)C(=O)Nc2ccccc21 (stereo not drawn)	–	–	–	–	–
CCOc1ccccc1NC(=O)C(=O)NCC(c1cccnc1)N1CCN(c2ccccc2)CC1 (stereo not drawn)	–	·	–	–	–
O=C(O)c1cccc(N2C(=O)/C(=C/c3ccc(SCc4ccc(Cl)cc4)o3)SC2=S)c1	–	-59.2	–	–	–
COc1ccccc1CNCC(O)(c1ccc(F)cc1)c1ccc(F)cc1	–	–	–	–	-51.9
COc1cccc2[nH]c3ccccc3c(=O)c12	–	–	–	–	–
CC(CC(c1ccccc1)c1ccccc1)NC(C)(C)C (stereo not drawn)	·	·	·	–	·
Fc1ccc(NC(=S)NNc2ncc(C(F)(F)F)cc2Cl)c(F)c1	–	-74.8	–	–	·
CCOC(=O)C1=C(COC(=O)/C=C/c2cc(OC)c(OC)c(OC)c2)NC(=O)NC1C (stereo not drawn)	–	–	–	–	-39
COc1cc2c(cc1NC(=O)CSc1nc3ccccc3[nH]1)oc1ccccc12	–	-75	–	–	–
COc1ccccc1N1CCN(C2CCCN(C(=O)CN3CCCC3=O)C2)CC1 (stereo not drawn)	–	–	–	–	-31.7
NC(N)=NN=C(/C=C/c1ccc([N+](=O)[O-])o1)/C=C/c1ccc([N+](=O)[O-])o1	·	·	·	–	·
CCOc1ccc(NS(=O)(=O)c2ccc(C(=O)N3CCCCCC3)cc2)cc1	59	–	–	–	–
COc1cc2[nH]c(=O)c(C(=O)NCCCN3CCCCC3)c(O)c2cc1OC	–	-57	–	–	–
CCOC(=O)c1ccc(NC(=O)CCc2nc(-c3ccc(Cl)cc3)no2)cc1	–	–	–	–	–
Cc1oc(-c2ccccc2F)nc1CN1CCC(C(=O)NCc2cccs2)CC1	–	-51.7	–	–	–
SMILES	D1 ag	DRD3 antagonist	D1 PAM	DRD3 agonist	D1 antagonist
O=C(NCCN1CCOCC1)c1ccc2c(c1)N(Cc1cccc(F)c1)C(=O)c1ccccc1S2	–	–	–	–	–
COc1ccc(COC(=O)C2CCN(S(=O)(=O)c3ccc(F)cc3)CC2)cc1	37	–	–	–	-35
O=C1C=CC(=O)c2c(O)c(N3CCN(CCOCCO)CC3)c(Br)c(O)c21	·	-95	·	–	·
S=C(NCCc1ccccc1)NC1CC1	–	–	–	–	–
O=C1CC(c2cccc(O)c2)Oc2ccccc21 (stereo not drawn)	–	–	–	–	-31.6
Clc1ccc2c(N/N=C/c3ccccc3Br)ccnc2c1	–	–	–	–	–
CCOc1cc(/C=N/Nc2nncc(-c3ccccc3)n2)ccc1O	–	–	–	–	–
